What all share (assay): NCI-60 one-dose screen, 48 h (100 = growth as untreated, 0 = no growth, -100 = all killed)
Holding throughout (conditions): 10 µM unless noted

The test system of assay [1] is DU-145 prostate.
The test system of assay [2] is K-562 leukemia.
The subject of assay [3] is MALME-3M melanoma.
The subject of assay [4] is MDA-MB-231 breast.
The test system of assay [5] is RXF 393 renal.
For assay [6], the system named is SF-268 CNS.
Assay [7] deals with SF-295 CNS.
The subject of assay [8] is SF-539 CNS.
Assay [9] deals with UACC-257 melanoma.
Assay [10] deals with M14 melanoma.
Assay [11] deals with HCT-15 colon.
Assay [12] deals with HT29 colon.
Assay [13] concerns SNB-75 CNS.
The test system of assay [14] is SNB-19 CNS.
Assay [15] concerns U251 CNS.
Assay [16] deals with PC-3 prostate.
Assay [17] concerns SK-MEL-5 melanoma.
The subject of assay [18] is UACC-62 melanoma.
The test system of assay [19] is SK-MEL-28 melanoma.
Assay [20] concerns LOX IMVI melanoma.

Compounds without any hit were thinned out: in the full panel of roughly 83,000, 20% have a hit.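 The test compound was applied at a single concentration to cells in 96-well plates for 48 hours, and percent growth was recorded.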 A number with no mark means an inactive call. Activity calls are given as the source filed them. How the source made its calls: active means growth percent below 10; inactive means the rest.

This note sets out measurements from PubChem BioAssay (NCI).

On to `O=C(CNc1nc(-c2ccc(Cl)cc2)cs1)Nc1ccc(-c2nc3ccccc3s2)cc1`, for which the growth in assay [1] was 95%; in assay [2] it was 96.4%; in [3], 102%; in assay [4] it was 84.7%; in assay [5], 106%; in assay [6], 90.8%. Besides, the growth in assay [7] was 98.6%; in assay [8], 97%; in assay [9], 100%; in assay [10], 88.2%; in [11] it was 110%; in assay [12], 108%. For the same molecule, the growth was 77.8% in assay [13]; 98.2% in [14]; 91.6% in assay [15]; 90.7% in [16]; 87.7% in assay [17]; 91.9% in assay [18]. The growth in assay [19] was 111%.
`CC(=O)Nc1cccc(-n2c(=O)n(C3CC3)c(=O)c3c(Nc4ccc(I)cc4F)n(C)c(=O)c(C)c32)c1`: the growth in assay [1] was 53%; in [2], 25.5%; in assay [3], -0.925% (active); in assay [4], 18.6%; in assay [5], -15.2% (active); in assay [6], 53%. Further, the growth in [7] was 82.6%; in assay [8] it was 41.1%; in assay [9], -21.9% (active); in assay [10] it was 1.71% (active); in assay [11], 45.4%; in assay [12] it was 5.59% (active). The growth in assay [13] was 43%; in assay [14], 48.3%; in [15], 39.9%; in [16] it was 63.7%; in assay [17], 32.7%; in assay [18], -6.11% (active). For the same molecule, the growth is 14% in [20] and -4.75% (active) in assay [19].
In the case of `COc1cc2c(Nc3ccc(Br)cc3F)ncnc2cc1OCC1CCN(C)CC1`, the growth in assay [1] was 33%; in [2] it was 3.22% (active); in [3], -52.3% (active); in assay [4], 9.67% (active); in assay [5], -38.2% (active); in assay [6], 30.5%. In addition, the growth in assay [7] is 45.8%; in assay [8], -58.4% (active); in assay [9] it was -85.9% (active); in assay [10], -82.5% (active); in assay [11] it was 11.6%; in [12], 5.35% (active). Also, the growth is -59.8% (active) in assay [13]; 37.6% in [14]; 8.98% (active) in [15]; 39.1% in assay [16]; -66.3% (active) in assay [17]; -45.8% (active) in [18]. Moreover, the growth in [19] is -79.7% (active).
Regarding `COc1cc2nccc(Oc3ccc(NC(=O)Nc4cc(C)on4)c(Cl)c3)c2cc1OC`, the growth is 31.2% in assay [1]; 5.94% (active) in assay [2]; 20.4% in assay [3]; 10% in [4]; -28.9% (active) in [5]; 21.7% in assay [6]. Moreover, the growth in assay [7] was 19%; in assay [8] it was -50.3% (active); in [9], 19.6%; in assay [10] it was 7.27% (active); in assay [11], 18.3%; in [12], -9.07% (active). Also, the growth is -6.16% (active) in assay [13]; 32.8% in assay [14]; 28.2% in [15]; 21.1% in assay [16]; -19.7% (active) in assay [17]; 11.5% in assay [18]. Also, the values for the growth in [20] and in [19] were -2.96% (active) and 23.2%, respectively.
For the molecule `Cn1cc(-c2[nH]c3cc(NC(=O)[C@H](N)C4CCCCC4)cc4c3c2C=NNC4=O)cn1`, the growth in assay [1] was 30.5%; in assay [2], -59.6% (active); in assay [3], -56.2% (active); in [4], -67.7% (active); in assay [5], -85.1% (active); in assay [6], -23.4% (active). For the same molecule, the growth was 16.8% in assay [7]; -84.8% (active) in [8]; 21.1% in [9]; -17.6% (active) in assay [10]; 20.1% in assay [11]; -11.1% (active) in assay [12]. The growth was -70.2% (active) in assay [13]; -24.4% (active) in [14]; -83.3% (active) in assay [15]; 7.2% (active) in assay [16]; -36.6% (active) in assay [17]; -73.4% (active) in assay [20]. For the same molecule, in assay [19], the growth was -70% (active).
In the case of `COc1cc2c(cc1O)c(=O)n(CCN(C)C)c1c3cc4c(cc3ncc21)OCO4`, the growth in assay [1] is -10.9% (active); in [2], 2.47% (active); in assay [3] it was -57.6% (active); in assay [4], -5.67% (active); in assay [5], -51% (active); in assay [6] it was 3.41% (active). For the same molecule, the growth is -5.78% (active) in assay [7]; -35.5% (active) in assay [8]; -47.6% (active) in assay [9]; -23.3% (active) in [10]; 2.84% (active) in assay [11]; 8.08% (active) in [12]. The growth was -37.2% (active) in assay [13]; -0.441% (active) in assay [14]; -49% (active) in assay [15]; -9.82% (active) in assay [16]; -50.9% (active) in assay [17]; -56.3% (active) in assay [20]. The growth in assay [19] was -7.55% (active).
